CHOP inhibitor: inhibitors of CHOP induction in ER stress response; CHO-K1 CHOP-promoter luciferase, tunicamycin-induced, 15-18 h; AID 2732; 220,000 tested, 3.8% active; inhibition, % at 10 µM;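 active = compounds that reduced the stress-induced luciferase reporter signal by more than about 70% of percent inhibition, limit read from the data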;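 also: 0% = tunicamycin plus vehicle and 100% = wells without tunicamycin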
WT yeast gro inh: growth inhibition of WT yeast, mitochondrial fusion screen | mitochondrial fusion phenotypic screen, WT strain | inhibition, % at 10 µM | 190,000 tested, 2.1% active | AID 1362; in the data active = inhibition above about 58%; tested in S. cerevisiae
Lmaj promast: reduces viability of Leishmania major promastigotes | resazurin fluorescence viability | inhibition, % at 10 µM | 200,000 tested, 9% active | AID 1063; in the data active = inhibition above about 50%;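 also: promastigotes grown with compound for 44 hours at 28 °C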
Arbovirus anti: arbovirus infection inhibition; arbovirus infection cell-based antiviral screen; inhibition, % at 10 µM; 200,000 tested, 0.37% active; AID 1251; in the data active = inhibition above about 30%
Starred values were filed as active, the others as inactive; · = not tested or not shown. In the library only some 12% were active in any assay of this set; here they are far more common.

SMILES	CHOP inhibitor	WT yeast gro inh	Lmaj promast	Arbovirus anti
CCn1c(SCC(=O)Nc2ccc3c(c2)oc2ccccc23)nnc1-c1ccc(N)cc1	95.1*	19.9	5.1	-13.9
COC(=O)C(C)(C)ONC(=O)Nc1ccccc1	14.6	11.3	-5.3	-3.4
Cc1cc(NC(=O)c2c(F)cccc2Cl)n(-c2nc3ccccc3[nH]2)n1	75.3*	20.4	25.3	-30.2
Nc1nc(NCCN2CCOCC2)nc(NCc2ccccc2)c1[N+](=O)[O-]	-0.1	·	·	·
CCCCN(NC(C)=O)c1nc(Cl)nc(NC(C)C)n1	-33.9	1.2	-1.9	-2.1
Cc1c(Cl)cccc1NC(=S)N1CCN(Cc2ccccc2)CC1	-7.9	-2.7	9.5	7.8
COc1ccc(Oc2nc(SC)nc3ccccc23)cc1	82.0*	0.0	-3.5	0.4
Cc1cccc(C)c1NC(=S)N(CCCN1CCN(C)CC1)Cc1cccs1	4.3	-1.6	3.3	-0.3
CC(CCc1ccccc1)NC(=O)C1CCN(S(=O)(=O)N2CCOCC2)CC1 (stereo not given)	20.8	-3.4	-5.0	-2.7
CC(C)COc1cccc(C(=O)Nc2ccc(S(=O)(=O)N3CCOCC3)cc2)c1	80.5*	-13.4	3.2	6.5
COc1cccc(NC(=S)N(CCCN2CCCC(C)C2)Cc2cccs2)c1 (stereo not given)	15.8	-0.6	99.7*	16.1
O=C(Cn1cncc1-c1ccc([N+](=O)[O-])cc1)Nc1cccc2ccccc12	92.5*	-11.1	3.8	-16.6
COc1ccc2cc3c(N)nn(C(=O)c4cccc([N+](=O)[O-])c4)c3nc2c1	76.5*	-1.0	-4.2	23.4
COc1ccc(CN2C3CCCC2CC(NC(=O)Nc2cccc(C)c2)C3)cc1 (stereo not given)	45.3	0.8	90.2*	-33.4
Cc1ccc(OCC(=O)NNC(=O)CSc2ncnc3sc(C)c(C)c23)cc1	89.0*	-7.1	-6.3	2.9
O=C(Cn1cnc2ccccc21)N/N=C/c1ccccc1[N+](=O)[O-]	-0.2	-35.7	9.5	-8.6
Oc1ccc(Br)cc1-c1cc(-c2ccccc2Cl)[nH]n1	-31.9	·	·	·
CNC(=O)c1c(C)nn(-c2ccc(F)c(Cl)c2)c1-c1cc(C)on1	-6.0	·	·	·
O=C(Nc1ccc(OCc2ccccc2)cc1)c1cccnc1	7.4	-5.0	-4.2	-10.5
N#CC(Sc1ccccn1)c1ccc(Cl)cc1Cl (stereo not given)	73.5*	26.2	23.6	-11.0
O=C(c1cccc(C(F)(F)F)c1)c1c[nH]c(C(=O)NCCCN2CCOCC2)c1	7.9	-8.0	-12.8	0.6
O=C(NCC(c1ccco1)N1CCN(c2ccccc2)CC1)c1ccc2c(c1)OCO2 (stereo not given)	-12.4	10.8	23.4	-10.0
O=C(Nc1ccc(Nc2ccccc2)cc1)C(Cl)(Cl)Cl	30.0	27.4	78.4*	-15.7
O=Cc1cc(N=Nc2cccc(C(=O)O)c2)ccc1O	-21.4	-1.3	-10.6	24.2
Cc1nnc(SCC(=O)N2CCN(c3ccccc3)CC2)n(N)c1=O	-8.4	4.9	-2.9	3.9
SMILES	CHOP inhibitor	WT yeast gro inh	Lmaj promast	Arbovirus anti
O=C(N/N=C/c1ccc(Br)s1)c1cccs1	-1.9	·	·	·
C=CCN1C(=O)N/C(=C/c2ccc(C)o2)C1=O	12.0	-6.8	-5.3	1.7
Fc1cccc(Cl)c1CSc1nnc(CNc2ccccc2)o1	35.6	6.6	-0.7	-15.4
CCOC(CCn1c(SCc2cccc([N+](=O)[O-])c2)nc2ccccc2c1=O)OCC	11.3	5.0	-0.5	-0.2
Cc1cc(C(=O)COC(=O)c2cccnc2Cl)c(C)n1CC1CCCO1 (stereo not given)	79.8*	24.7	-5.9	9.8
O=c1c2c(nc3c(-c4ccccc4)c[nH]n13)CCCC2	-4.2	1.1	73.7*	27.4
COc1ccc(-c2cc(C(=O)Nc3c(C)nn(Cc4ccccc4Cl)c3C)no2)cc1	-15.1	7.1	-1.0	3.5
Cc1cc(C(=O)NC(=S)Nc2cccc(NC(=O)C(C)C)c2)ccc1[N+](=O)[O-]	80.6*	6.8	81.9*	-1.1
Cc1ccc(-n2nc(C)c3c(C)c(CCC(=O)NCc4ccco4)c(C)nc32)cc1	70.2*	0.9	18.0	1.4
Fc1ccc(N/N=C/C=C/c2ccccc2)c(F)c1	77.0*	10.8	-3.6	-35.6
Cc1ccc(N(CC(O)Cn2c3ccccc3c3ccccc32)S(C)(=O)=O)cc1 (stereo not given)	83.0*	40.1	40.6	-37.2
O=C(CN1CCC(O)(c2ccc3c(c2)OCO3)CC1)OC1CCCCC1	39.5	20.2	96.9*	-0.2

Source: PubChem (several laboratories)
